Data published in the supplement of paper PMC12669032.
Unmarked numbers belong to inactive results.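 Rule for the calls: active = AUC reduced over 20% with Padj below 0.05 in at least 2 of 3 replicates; inactive = otherwise.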

Key:
Assay in all cases: growth AUC relative to DMSO control (median of replicates) (fraction); higher = more growth (less inhibition), active = hit call of the paper
Conditions in all cases: 20 µM; 24 h
[1] = tested on: Akkermansia muciniphila
In short: (§1)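 For each compound at 20 µM (1% DMSO), gut bacterial monocultures seeded at OD600 0.05 grew anaerobically in mGAM at 37 °C in round-bottom 96-well plates. Hourly OD600 readings over 24 h gave growth curves whose minimum OD was set to 0. Area under these curves was normalised to the plate median of solvent-only wells, or to row and column medians on the industrial chemical plate. Values are medians of three biological replicates grown on separate days.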

[2] = tested on: Bacteroides caccae
In short: as §1

[3] = tested on: Bacteroides clarus
In short: as §1

[4] = tested on: Bacteroides dorei
In short: as §1

[5] = tested on: Bacteroides stercoris
In short: as §1

[6] = tested on: Bacteroides thetaiotaomicron
In short: as §1

[7] = tested on: Bacteroides uniformis
In short: as §1

[8] = tested on: Bifidobacterium longum subsp. longum
In short: as §1

[9] = tested on: Clostridium difficile
In short: as §1

[10] = tested on: Collinsella aerofaciens
In short: as §1

Structure (SMILES)	growth AUC [1]	growth AUC [2]	growth AUC [3]	growth AUC [4]	growth AUC [5]	growth AUC [6]	growth AUC [7]	growth AUC [8]	growth AUC [9]	growth AUC [10]
COC(=O)C(C)Oc1ccc(Oc2ccc(Cl)cc2Cl)cc1 (stereo not given)	0.924	0.963	0.951	1.04	0.795	0.986	0.963	0.919	1.01	0.958
COC(=O)c1ccccc1S(=O)(=O)NC(=O)N(C)c1nc(C)nc(OC)n1	0.981	0.984	0.979	0.984	1.05	0.99	1	1.01	0.984	1.03
C[N+]1(C)CCCCC1.[Cl-]	0.993	1.02	1.03	1.02	1.02	1.03	1.05	1.01	1.01	1.02
CCC(C)[C@H]1O[C@]2(C=C[C@@H]1C)C[C@@H]1C[C@@H](C/C=C(\C)[C@@H](O[C@H]3C[C@H](OC)[C@@H](O[C@H]4C[C@H](OC)[C@@H](O)[C@H](C)O4)[C@H](C)O3)[C@@H](C)/C=C/C=C3\CO[C@@H]4[C@H](O)C(C)=C[C@@H](C(=O)O1)[C@]34O)O2.CO[C@H]1C[C@H](O[C@H]2[C@H](C)O[C@@H](O[C@@H]3/C(C)=C/C[C@@H]4C[C@@H](C[C@]5(C=C[C@H](C)[C@@H](C(C)C)O5)O4)OC(=O)[C@@H]4C=C(C)[C@@H](O)[C@H]5OC/C(=C\C=C\[C@@H]3C)[C@]54O)C[C@@H]2OC)O[C@@H](C)[C@@H]1O (stereo not given in full)	1.22	0.965	1.07	0.965	0.915	1.01	1.01	0.919	0.952	0.996
CCOP(=O)(NC(C)C)Oc1ccc(SC)c(C)c1 (stereo not given)	1.19	0.974	0.982	0.877	0.92	0.998	0.931	1.01	0.976	0.95
CCCCNC(=O)n1c(NC(=O)OC)nc2ccccc21	1.04	0.999	0.979	1	1.01	0.999	1.02	0.984	0.955	0.993
CNC(=O)/C(=N/OC)c1ccccc1Oc1ccccc1	0.883	1.01	0.972	0.982	1.02	0.975	0.997	0.942	1	0.998
C#CC(C)(C)NC(=O)c1cc(Cl)cc(Cl)c1	1.06	0.964	0.949	0.956	0.88	0.932	0.96	0.987	0.948	0.936
Cc1ccccc1CO[C@@H]1C[C@@]2(C(C)C)CC[C@]1(C)O2 (mixture of isomers)	1.08	0.955	0.967	0.977	1.02	1.01	0.997	1.03	1.04	1.01
COP1(=S)OCc2ccccc2O1 (stereo not given)	1.01	0.973	0.979	0.999	1.02	0.993	0.986	0.972	0.97	1.04
COP(=O)(OC)Oc1ccc(S(C)=O)c(C)c1 (stereo not given)	0.935	0.986	0.95	1	1.02	0.972	0.994	1	1.01	0.996
Cc1cnc(C2=NC(C)(C(C)C)C(=O)N2)c(C(=O)O)c1 (stereo not given)	1.05	0.987	0.993	1.02	0.976	1.01	1.01	1.03	1.01	1.02
CC[C@H](C)[C@H]1O[C@]2(C=C[C@@H]1C)C[C@@H]1C[C@@H](C/C=C(\C)[C@@H](O[C@H]3C[C@H](OC)[C@@H](O[C@H]4C[C@H](OC)[C@@H](NC)[C@H](C)O4)[C@H](C)O3)[C@@H](C)/C=C/C=C3\CO[C@@H]4[C@H](O)C(C)=C[C@@H](C(=O)O1)[C@]34O)O2.O=C(O)c1ccccc1	1.08	0.0357 (active)	0.264 (active)	0.0271 (active)	0.00403 (active)	0.812	0.322 (active)	0.167 (active)	0.781	0.553 (active)
ClC1=C(Cl)C2(Cl)C3C(Cl)C=CC3C1(Cl)C2(Cl)Cl (stereo not given)	1.1	1.01	1.01	0.958	1.08	0.99	0.983	0.932	0.963	0.951
COC(=O)c1cc(Oc2ccc(Cl)cc2Cl)ccc1[N+](=O)[O-]	1.02	0.953	0.793 (active)	0.973	0.436 (active)	0.968	0.814	1.02	0.905	0.901
CCCN(CCCl)c1c([N+](=O)[O-])cc(C(F)(F)F)cc1[N+](=O)[O-]	1.01	0.977	0.95	0.94	0.93	0.918	0.927	1.07	0.995	0.961
CCOP(=O)(NC(C)C)Oc1ccc(S(C)=O)c(C)c1 (stereo not given)	1.01	0.999	1.04	1.04	1.02	0.997	1.02	1.06	1.08	1
C[C@@H]1C[C@@H]([C@H](O)CC2CC(=O)NC(=O)C2)C(=O)[C@@H](C)C1	1.15	1.02	1.02	0.98	1.05	1.04	0.999	1.02	1.05	0.989
CC1(C)CON(Cc2ccccc2Cl)C1=O	1.11	0.927	1.01	0.917	0.996	0.98	0.949	0.938	0.977	0.947
Clc1cc(Cl)c(Cl)c(Cl)c1	0.953	0.971	0.989	0.957	0.887	0.997	1.02	1	0.977	0.922
Oc1ccc(Cl)cc1Cc1cc(Cl)ccc1O	0.202 (active)	0.416 (active)	0.154 (active)	0.765	0.00782 (active)	0.359 (active)	0.163 (active)	0.598 (active)	0.633 (active)	0.878
CC(=O)CC(c1ccco1)c1c(O)c2ccccc2oc1=O (stereo not given)	0.866	1.01	0.957	1	1	0.98	0.968	0.95	1.02	0.967
Clc1c(Cl)c(Cl)c(Cl)c(Cl)c1Cl	0.994	1.01	1	1.04	1.08	1	0.992	0.981	1	1.06
CC(Oc1ccc(Oc2nc3ccc(Cl)cc3o2)cc1)C(=O)O (racemic)	0.992	1.05	0.995	0.996	1.25	0.996	0.962	1.03	0.987	1.03
CON(C)C(=O)Nc1ccc(Br)c(Cl)c1	0.863	1.04	0.978	1.08	0.958	0.998	0.944	0.946	0.996	1
CC(Cc1ccc(C(C)(C)C)cc1)CN1C[C@@H](C)O[C@@H](C)C1 (stereo not given in full)	1.04	1.03	0.974	1.01	1.07	0.996	1.05	0.992	1.02	1
O=[N+]([O-])/N=C1\NCCN1Cc1ccc(Cl)nc1	0.979	1.01	1.02	1.03	1.08	0.984	1	0.963	0.99	0.98
